High-throughput results as filed in PubChem BioAssay.
VP16 counter – VP16 counterscreen qHTS for inhibitors of ROR gamma transcriptional activity; Drosophila S2 Gal4-VP16 UAS-luciferase, luminescence, 20 h; Potency, µM (doses to about 53.6 µM), for inactives: at the highest dose activity, negative = inhibition, most hits filed as inhibitors; hit rate 3.5% among 310,000;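 note: Gal4-VP16 expression switched on by copper sulfate through the metallothionein promoter; % is set by controls: 0 for no effect and ±100 for the full control effect; nearly all actives have a fitted effect of over 50% in size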
SW480 rerep – A quantitative high throughput screen for small molecules that induce DNA re-replication in SW480 colon adenocarcinoma cells | SW480 DNA re-replication, Hoechst DNA content imaging, 48 h | Potency, µM (doses to about 46.1 µM), inactives show top-dose re-replication activation, actives largely listed as activators | hit rate 1.8% among 340,000 | AID 624297, 2012; note: % of control where 0% means no effect; nearly all actives have a fitted effect of over 55% in size
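Treated cells incubate 48 hr (37 C, 5% CO2), are stained 40 min with Hoechst, and nuclear fluorescence is enumerated; a rise in nuclei with high DNA signal marks re-replication.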
RORgamma inh – qHTS for inhibitors of ROR gamma transcriptional activity; Drosophila S2 Gal4-RORgamma UAS-luciferase reporter, 20 h; Potency, µM (top dose mostly 53.6 µM), for the others: top-dose activity change, negative = inhibition, hits mostly inhibitors; hit rate 5.4% among 310,000; note: % is set by controls: 0 for no effect and ±100 for the full control effect; nearly all actives have a fitted effect of over 60% in size
Target sequence (P51450 whole entry, looked up, the tested form may be a part): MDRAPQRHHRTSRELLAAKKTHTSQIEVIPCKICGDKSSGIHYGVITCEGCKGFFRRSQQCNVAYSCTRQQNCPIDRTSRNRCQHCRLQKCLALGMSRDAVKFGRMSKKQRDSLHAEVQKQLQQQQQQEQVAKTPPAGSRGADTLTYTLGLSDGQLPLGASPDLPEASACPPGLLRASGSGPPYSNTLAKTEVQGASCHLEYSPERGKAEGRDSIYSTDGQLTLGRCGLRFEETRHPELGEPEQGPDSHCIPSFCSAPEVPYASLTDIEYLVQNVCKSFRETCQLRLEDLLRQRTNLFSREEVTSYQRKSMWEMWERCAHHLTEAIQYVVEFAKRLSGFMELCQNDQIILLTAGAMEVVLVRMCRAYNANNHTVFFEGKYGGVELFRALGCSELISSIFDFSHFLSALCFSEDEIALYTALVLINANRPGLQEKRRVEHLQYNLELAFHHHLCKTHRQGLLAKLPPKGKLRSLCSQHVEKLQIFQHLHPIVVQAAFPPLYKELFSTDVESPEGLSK
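A Gal4/UAS one-hybrid system in insect cells: metallothionein-promoter Gal4–ROR gamma fusion plus Photinus luciferase reporter. Copper sulfate 700 uM final, 20 hr ambient incubation, luminescent detection after 10 min with reagent.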
ELG1 DNA repair – qHTS screen for small molecules that inhibit ELG1-dependent DNA repair in human embryonic kidney (HEK293T) cells expressing luciferase-tagged ELG1; HEK293T ELG1-luciferase reporter, luminescence, 16 h; DNA damage induced by 5-fluorouridine; Potency, µM (titrated, usually from 46.1 µM), inactives show at the top dose activity change, negative = inhibition, actives largely listed as inhibitors; hit rate 2.3% among 330,000; note: % is set by controls: 0 for no effect and ±100 for the full control effect; nearly all actives have a fitted effect of over 55% in size
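5-Fluorouridine DNA damage + compound/DMSO, 2,000 cells/well, 16 h, 37 °C/5% CO2. ONE-Glo, 30 min RT, luminescence. Readout = decrease in reporter signal.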
MCF10A rerep – A quantitative high throughput screen for small molecules that induce DNA re-replication in MCF 10a normal breast cells; MCF 10A DNA re-replication, Hoechst nuclear intensity, 48 h; Potency, µM (top dose mostly 46.1 µM), inactives show at the top dose activity, positive = re-replication, most hits filed as activators; hit rate 2.9% among 350,000; note: % of control where 0% means no effect; nearly all actives have a fitted effect of over 50% in size
* marks the source's active call; other numbers are inactive results; ? = inconclusive; · = no result shown; [ ] = dose if it differs, or a comment. Rows were chosen to be rich in hits. Some 10% of all compounds tested hit in one or more screens of this group. Calls come from the whole dose curve; as a rule, active = well fitted curve in the direction sought with a large enough effect; inconclusive = small, poorly fitted or top-dose-only effect, or another doubt; inactive = no such curve, though single readings can be large; an effect the other way counts as inactive or inconclusive. Potency is the fitted concentration of half-maximal effect.

SMILES | VP16 counter | SW480 rerep | RORgamma inh | ELG1 DNA repair | MCF10A rerep
Cc1ccc(-c2cc(C(=O)Nc3cc(C)on3)c3ccccc3n2)cc1 | -14% | ? | 23% | 0% | 12%
O=C1c2cccc3cccc(c23)C(=O)N1CCN1CCN(CC(O)COc2ccc3ccccc3c2)CC1 (stereo unspecified) | 11µM* | ? | ? | 9.2µM* | ?
CCCCn1c2ccc(F)cc2c2nnc(NN)nc21 | 14% | ? | ? | ? | 0.65µM*
COc1ccc(-c2cc(-c3nc4ccccn4c3NCc3ccccc3)ccc2OC)cc1 | · | 16µM* | · | 2.3µM* | 5.8µM*
COC(=O)c1sc(-c2ccc(C(C)(C)C)cc2)cc1NC(=O)CSCC(=O)O | -28% | -18% | -35% | 9% | 15µM*
COc1ccc(C2/C=C\CC(OCc3ccccc3)CC(=O)N2Cc2cccc(F)c2)cc1 (stereo unspecified) | -7% | ? | 9% | 21µM* | ?
Oc1ccc(Nc2nc(-c3ccccc3F)nc3ccccc23)cc1 | 1% | -11% | -4% | -3% | -5%
Cc1nc2c(C#N)c[nH]n2c(=O)c1Cc1ccccc1 | -2% | 29% | 26% | 1% | -13%
O=S(=O)(c1cccc(NC(=S)N2CCN(c3ccc(F)cc3)CC2)c1)C(F)F | ? | 18µM* | 41% | ? | ?
O=C(O)c1cccc2c1C(=O)N(c1ccc3c(c1)Cc1ccccc1-3)C2=O | · | 4% | · | · | -1%
Cc1c(C(=O)OCC(C)C)[nH]c2c1C(=O)CC(c1ccco1)C2 (stereo unspecified) | 1% | 0.52µM* | ? | ? | 18µM*
COc1ccc(S(=O)(=O)N2CCOC23CCN(S(=O)(=O)c2ccccc2)CC3)cc1 | · | 7.3µM* | · | 12% | 6%
COCCn1c(C(C)C)nc2ccccc21 | 1% | 12% | -1% | 3% | 0%
COc1cccc(NC(=O)c2cc(-c3cccnc3)nc3c(Cl)cccc23)c1 | 0% | 16% | -3% | ? | ?
Cc1ccc(C)c(NC(=S)Nc2cccc3cnccc23)c1 | 9% | 13µM* | ? | ? | ?
Cc1cc(CN(C)C(=O)c2ccc(OC3CCN(CCc4ccccc4)CC3)cc2)on1 | -5% | -3% | 16% | -3% | 3%
CCOc1cc(-n2cnnn2)c(OCC)cc1NC(=O)c1cnccn1 | 2% | 1% | 20% | 6% | 5%
CN(Cc1ccccc1)C(=O)c1nc2ccccn2c1CN1CCC(N2CCOCC2)CC1 | 2% | -8% | 5% | -1% | -14%
O=C(CN1CCCCC1)NNc1nc(-c2ccccc2)c2cc(Br)ccc2n1 | 1.6µM* | 0% | 0.5µM* | ? | -1%
N#C/C(=C1\C(=O)Nc2c(Cl)cc(Cl)cc21)c1nnc2n1CCCCC2 | ? | -3% | 16µM* | 0% | -1%
Cc1cc(C(=O)CN2C(=O)C(=O)N(Cc3ccccc3)C2=O)c(C)n1Cc1ccc(F)cc1 | · | ? | · | 8% | 5.2µM*
COCCNC(=O)/C(C#N)=C/c1c(N2CCN(c3cccc(Cl)c3)CC2)nc2c(C)cccn2c1=O | -14% | ? | 17% | ? | 0%
CCOC(=O)c1cnc2ccc(OC)cc2c1Nc1ccc2c(c1)OCCO2 | -9% | 9% | 18% | ? | 23%
Cc1ccccc1C=Nc1ccccc1C(N)=O | -4% | 4.1µM* | 45% | ? | 3.3µM*
CC(C)[C@H]1COC(c2cccc([N+](=O)[O-])c2)=N1 | -8%[96.6 µM] | · | 18%[96.6 µM] | · | ·
SMILES | VP16 counter | SW480 rerep | RORgamma inh | ELG1 DNA repair | MCF10A rerep
O=C(CCN1CCCCC1)NNC(=S)NC(=O)c1ccc(Br)cc1 | 8.9µM* | -5% | 2µM* | -5% | 3%
Cc1cc2occ(CC(=O)NNC(=O)c3ccccc3)c2cc1C | 9% | 26% | -1% | 17% | 3%
COc1cc(C2OC(=O)C3C(c4ccc(OC(C)=O)c(OC)c4)OC(=O)C23)ccc1OC(C)=O (stereo unspecified) | · | 1% | · | · | ?
O=C(CSc1n[nH]c(-c2ccccc2O)n1)N1CCCc2ccccc21 | 14% | ? | 11µM* | -24% | ?
CCOCCCNC(=O)c1ccc(Cn2c(=S)[nH]c3c([nH]c4ccc(OC)cc43)c2=O)cc1 | 2% | ? | -10% | -4% | -18%
Cc1ccc(NC(=O)/C(Cl)=C/c2ccccc2)cc1C | ? | 7% | 10µM* | ? | 9%
NNc1nc2ccc(Cl)cc2s1 | ? | ? | ? | ? | 21µM*
Cc1cnc(NC(=O)CCCNC(=O)c2ccc(Cl)cc2)s1 | · | -2% | · | ? | -1%
CCOC(=O)c1nc(S(C)(=O)=O)ncc1N1CCOCC1 | -4% | 0% | -1% | -10% | -1%
COC(=O)Cn1c2ccc(Cl)cc2c2nc(C)sc21 | 0% | -128% | 9% | 2% | 3%
O=C(O)C1CCc2sc3[nH]c(=S)n(-c4ccccc4)c(=O)c3c21 (stereo unspecified) | -5% | -40% | -9% | -2% | 0%
O=c1c(Cc2ccc(Cl)cc2Cl)c(O)ccn1CCCN1CCOCC1 | -3% | 0% | 4% | -1% | -1%
CN1CCN(C(=O)CCCN2C(=O)/C(=C/c3ccc(Cl)cc3)SC2=S)CC1 | · | -3% | · | 18µM* | ?
C=CCn1c(CSCc2ccc(F)cc2)n[nH]c1=S | 3.5µM* | -1% | 3.2µM* | -4% | -12%
O=C1/C(=C\c2cccnc2)SC(=S)N1C1CCS(=O)(=O)C1 (stereo unspecified) | ? | ? | 6.3µM* | ? | 15µM*
O=C(Oc1ccccc1)N1CCC[C@@]2(CCN(c3ccncc3)C2)C1 | 1% | · | -27% | · | ·
NS(=O)(=O)c1ccc(CCNc2ccnc3cc(Cl)ccc23)cc1 | -26% | -7% | 26% | 4% | 0%
O=C(c1ccc(Cl)c(S(=O)(=O)N2CCCC2)c1)N1CCN(c2ccccc2)CC1 | -1% | -3% | ? | 16µM* | -27%
C=CCNC(=S)NN=C1CCC(c2ccccc2)CC1 (stereo unspecified) | 20µM* | 7% | 13µM* | 2% | 11%
CCn1cc(C=C2C(=O)c3ccccc3C2=O)c2ccccc21 | 7% | -6% | 15% | ? | 1%
Cc1cc(/C=C2/NC(=O)N(Cc3ccccc3F)C2=O)c(C)n1-c1ccccn1 | 12% | 0.82µM* | ? | -6% | ?
CC(C)(C)N/N=C/c1cc(Cl)cc([N+](=O)[O-])c1O | 2% | -9% | -10% | -9% | 21%
